± gives the standard deviation of the averaged measurements. Whole data set: some 25,000 sequences, median “ln(normalized median fluorescence intensity)” near 8.9, cut for the highest 2% near 10. The list comes from a sample in which the highest values are over-represented; it also holds similar and randomly drawn sequences.
Test system: PfAP2-LT AP2 domain (GST-tagged)
Assay: gcPBM binding intensity (ln(normalized median fluorescence intensity)); higher = stronger DNA binding
Outline: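 GST-tagged P. falciparum DNA-binding domains produced in E. coli were incubated for 1 h on an Agilent 4 × 180k array of primer-extended double-stranded 36-bp intergenic genomic probes with negative controls. Binding intensity is the highest Masliner-normalised natural-log median intensity across replicate spots of either probe orientation, with bound protein detected by Alexa488 anti-GST antibody at 488 nm.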

Sequence	gcPBM binding intensity (ln)
TGCATTATATTAAATTTTTTATTTGTTGATGTTATA [GTGCAC_negctrl_site371]	8.57 ± 0.47
TTCAACGTTTTGGAATGTACAGAAAGGTATCCATCA [XGTACX_site179]	8.62 ± 0.42
TATAAACAGACGAAAACACACATATGTAAATATATA [CACACA_site4428]	9.15 ± 0.44
AAAAAAAAAAAAAACACACACACACCCATAAATATA [CACACA_site151]	10.2 ± 0.15
AAAATACACGCATACACACACACACCGACACATATA [CACACA_site4523]	10.4 ± 0.28
AAAAAAAAAAAAAACACACACACACGCATAAATATA [CACACA_site6217]	9.95 ± 0.28
TACACGCAGAAACACACACACACACCCATATATATA [CACACA_site637]	10.1 ± 0.28
AAAAAAAAAAAACACACACACACAAATATATAAAAA [CACACA_site1171]	9.77 ± 0.31
AAAATTATTTTTATGTGTACTTATTTATTATTTATA [XGTACX_site6665]	8.79 ± 0.46
AAATTTGGCAGACACACACACACACGCACACGCACA [CACACA_site6423]	10.4 ± 0.33
CACACGCACGAACACACACACATATAAATATAAATA [CACACA_site6299]	9.71 ± 0.44
AAATGGGCTTATTTATGTACTTAAATATATCTACCC [XGTACX_site3823]	8.85 ± 0.61
TTTCTTTATTTATAATAATTTTTTATTAAAAATAGA [CACACA_negctrl_site1610]	8 ± 0.49
AAAAAAAACACGCGCACACACACACCCACAGACACA [CACACA_site5253]	10.2 ± 0.14
TTTTTTTTCAAAAATACAAAAAAAAAAGAAAAAAAC [CACACA_negctrl_site625]	8.5 ± 0.4
CTTTATATATATTGCGTGCACATTTTTTTTTTTTTT	8.99 ± 0.53
AATGAAAAGGAACATACACACCCCATATAAATATAT [CACACA_site7588]	9.62 ± 0.13
CACAAAAAAAATTATACACACACACCCATATATATA [CACACA_site8255]	9.82 ± 0.11
AGTATACATATATATACACACACACCGATATATATA [CACACA_site8357]	9.74 ± 0.23
AAACAAAATGGTAACACACACATATATAAATATGTA [CACACA_site6994]	9.38 ± 0.47
TAATATCAAACCTATAGTACATAAGGTATAAAAAAG [XGTACX_site3533]	8.86 ± 0.44
CGGACATACTAACGGACACACGTAAGAAAAAAAAAG [CACACA_site4504]	9.05 ± 0.64
GTTATATGTTATATATATATATATATATATATATAT [TGCATGCA_negctrl_site428]	9.51 ± 0.27

Sequence	gcPBM binding intensity (ln)
TATAAGCAAAAACACACACACATATATATATATATA [CACACA_site3804]	10.2 ± 0.23
ATGTAATGAAACATTGCACACATATAATAATATAAT [CACACA_site8402]	9.31 ± 0.35
CACCCCCACAGACACACACACACACCCACATATATA [CACACA_site365]	10.54 ± 0.035
CACCCATAGAAACACACACACGCATAAAAAAAAAAA [CACACA_site1513]	9.56 ± 0.37
TATATAAATAGACACACACACACATATAAATAAATA [CACACA_site7855]	10 ± 0.34
AAATAAAACAAACACACACACACATACACAAAAAAA [CACACA_site3849]	10.12 ± 0.035
TATATATATATATATACACACATACAGATATATATT [CACACA_site4629]	9.5 ± 0.38
AACCAGTTGATGTGTACACATATAGTAATAATTTTA [CACACA_site5564]	9.16 ± 0.52
TATAATCATATATACACACACATATATATATATATA [CACACA_site2168]	9.805 ± 0.05
GATATAAACGTATATGTACATATATATATATATATA [GTGCAC_negctrl_site186]	10.1 ± 0.38
TATTAAGAAGAAAATTCACACATTTGTACCTCTCTT [CACACA_site4822]	8.86 ± 0.47
ATGTTCTTTAAAACCACACACCCCCCAACCCCCCTC [CACACA_site2373]	10.1 ± 0.13
CCCACAGACGGACACACACACACACCGACACATATA [CACACA_site4356]	10 ± 0.26
CGTACATAATTTTAATCACACACAAACAAACACATA [CACACA_site7947]	9.42 ± 0.34
CACAGACACGGACACACACACACAAAAAAAAAAAGA [CACACA_site4436]	10.1 ± 0.55
AGGCACGTGTTATATACACACATAATCAAATAAACT [CACACA_site7852]	9.36 ± 0.38
TATACATACACATACACACATACACCCATACACATA [CACACA_site1746]	9.69 ± 0.33
TATATATATATATATACATGCATCATTGTTCACCTT [TGCATGCA_site177]	10.2 ± 0.35
AAATAACAAATTTTTAAAATGTATATATATATATAT [TGCATGCA_negctrl_site219]	9.51 ± 0.12
TACCATATTTCTTCAAGTACGCATTATGTTAAAAAG [XGTACX_site345]	8.51 ± 0.38
CATATACATAAACACACACACACATAAATAAATATA [CACACA_site4864]	10 ± 0.13
TATATATATATATAAACACACATAAATATAAATATA [CACACA_site1121]	9.01 ± 0.32
TATATATATATATATTGTACACATACATGTAGTTTT [XGTACX_site4848]	9.48 ± 0.49

Sequence	gcPBM binding intensity (ln)
ATGCATATATTTATGTGTACATATATTTGTAGGGGG [XGTACX_site6063]	10.2 ± 0.36
ACACATATAATAGTTACATGCAAAAATACTTTTATT [TGCATGCA_site785]	9.03 ± 0.47
CATACACCCAGACACACACACATATATATATATATA [CACACA_site634]	10.3 ± 0.17
CATAAAATATAAAACACACACACATATATATATATA [CACACA_site223]	10.1 ± 0.28
ATATATCAAAATAATTGTACAAATTTTATATAATTT [XGTACX_site7249]	8.53 ± 0.47
TTACAAAAAAAAAGGCGCGGATGGGGGCAATAGCAA [CACACA_negctrl_site238]	9.39 ± 0.45
AAAAAAAAAAAAAACACACACACACGCATACACATA [CACACA_site7364]	10.2
TATTGCCCTTGACACACACACATATAAATAAATATA [CACACA_site7220]	9.34 ± 0.44
ATGATTATTTTAAAAAGTACTAATTATTATTTTTTT [XGTACX_site7242]	8.34 ± 0.47
TATAAGAAATAAAACCTGATTATAAACCTGTAACCA [CACACA_negctrl_site1302]	8.63 ± 0.37
TAAAAGAAATAATATACACACATATATAAAAATAAA [CACACA_site1329]	8.94 ± 0.41
AAAATAACGAGTCAAACACACATATTTATATTTATA [CACACA_site7050]	8.95 ± 0.45
TATACATACTCACCCACACACAAAAAAAAAAAAAAA [CACACA_site862]	9.28 ± 0.47
ATATTTGCCCAAGATAGTACATATATATATATATAT [XGTACX_site7756]	9.74 ± 0.2
ATACTAAAAAGTATCTGTACTTATTTTAAAAATAAA [XGTACX_site4116]	8.19 ± 0.53
CAAGGACAATTTACAAACATAATATATGTATATATA [TGCATGCA_negctrl_site5]	8.66 ± 0.55
AAAAAAAAAAGAATAGCACACACACCGATATAAATA [CACACA_site8111]	9.71 ± 0.37
TAATTATATAAATACACACACATACACCCAAATAAA [CACACA_site5819]	9.8 ± 0.2
ATCAAGCACCAACACACACACACACCCCCACCCACA [CACACA_site370]	10.6 ± 0.11
TTAAACTTGAAACACACACACACACCGATATAAAAA [CACACA_site4578]	10.06 ± 0.085
TAATAAAGTGAATAATGTACATTTTATTTATTATAT [XGTACX_site6614]	8.62 ± 0.45
TAAACAGACATATAAACACACATATAAACAGACATA [CACACA_site7214]	9.31 ± 0.41
TGTTTATTACTCAGGTGTACTCAATTTTTTTTTTTT [XGTACX_site3470]	8.72 ± 0.47

Sequence	gcPBM binding intensity (ln)
CAACAAAATAAACACACACACACAAACACAAAAAAA [CACACA_site5806]	10.2 ± 0.27
AATATACAAAATATCACACATATAAAATAATATATA [CACACA_site6067]	8.88 ± 0.45
ACATATAAATTATATACACACAATAATATATATATA [CACACA_site1384]	9.01 ± 0.39
AAAAATAACATATAAACACACATATAGATTTATATA [CACACA_site7738]	8.94 ± 0.37
CATATGTATATGACTACACACAAGGGTGTACATATA [CACACA_site1164]	9.2 ± 0.38
AAAAAAAAGAAAAAAACACACAATGGAAAAAATGTA [CACACA_site3675]	8.93 ± 0.59
ATAATATTGTGGTATACACACCTTACAAAAAGGTAC [CACACA_site5582]	8.96 ± 0.42
CGCATACACCAACACACACACACATATATATATATA [CACACA_site635]	9.96 ± 0.48
AAAGAAGGGAAACACACACACACACCCACAAAAAAA [CACACA_site3766]	10.18 ± 0.099
AAAAAAAATAGACACACACACATACACATAAATATA [CACACA_site7742]	9.82 ± 0.38
GGTATACGCAAGTATACACACATATATATATATATA [CACACA_site3240]	10.01 ± 0.042
TACAGACAGAAATGCACACACATATTTATATTTATA [CACACA_site7139]	9.35 ± 0.3
TATATATAATATATATATATGGAAATTCTTTTAAAT [XGTACX_negctrl_site50]	8.41 ± 0.38
TACACCCACCCACATACACACACATACACATATATA [CACACA_site8503]	10.1 ± 0.21
TTTTTTTTTGTTAGTTGTACGTTAAATGAATTTACT [XGTACX_site7675]	8.67 ± 0.57
AATAGAACAAATAAAACACACACATATATATATATA [CACACA_site8893]	9.76 ± 0.37
TTGAAAATACAAAATTGTACAAAGATTTAAATAAAA [XGTACX_site1182]	8.7 ± 0.49
TTTATTTATTATTGTTGTACACTTTTTATAAAAAAA [XGTACX_site5114]	8.57 ± 0.53
AAACAAAAAAAATAAGCACACATATATATATATATA [CACACA_site8173]	9.6 ± 0.57
TACACATACAGACATACACACATACACATATACACA [CACACA_site6918]	9.85 ± 0.23
TTAGGCAAGGCGGGGGGTACGTTTTTATATAATTAT [XGTACX_site8029]	10.2 ± 0.14
ATACACACATATATGTGTACATATACATATATATAT [XGTACX_site6744]	9.88 ± 0.32
